# Hits are enriched below; roughly 6.1% of the tested compounds scored in any of these assays.
# Hsp90 Hop PPI: changes Hsp90-Hop TPR2A binding signal, up or down; AlphaScreen TPR2A-His6 binding biotin-Hsp90 C-terminal peptide; Potency, µM (top dose mostly 57 µM), for inactives: top-dose activity change, negative = inhibition; actives 0.44% (n = 71,000); AID 595; active means well fitted curve in either direction with a large enough effect; inconclusive means small, poorly fitted or top-dose-only effect, or another doubt
# Bst PK mod: pyruvate kinase (B. stearothermophilus) modulation. Potency, µM. actives 1.2% (n = 51,000). purified pyruvate kinase, luminescence ATP production; ribose 5-phosphate activator present at AC10; in the data active means potency below about 11 µM; inconclusive means mostly about 12 µM to 25 µM;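 the screen sought inhibitors and activators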;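 further: scaled between full activation by ribose 5 phosphate and full inhibition by luteolin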
# ERK AVP block: inhibitors of vasopressin-stimulated ERK signaling pathway; HEK293-V1b, vasopressin-stimulated pERK AlphaScreen; AID 995; actives 0.99% (n = 72,000); Potency, µM (titrated, usually from 57.5 µM), inactives show at the top dose activity, negative = inhibition, usual class: inhibitors; further: nearly all actives have a fitted effect of over 55% in size
#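 qHTS, compounds titrated on V1b-expressing HEK293 cells. Preincubation 30 min at 37C, vasopressin 25 nM for 5 min, lysis 10 min, bead incubation 5 hr at room temperature.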
# Tau filament bind: tau filament binding | P10636 | recombinant tau filaments, thioflavin S fluorescence, 15 h; filaments grown with octadecylsulfate alongside compound | Potency, µM (series often up to 57.1 µM), for the others: at the highest dose activity change, negative = inhibition | actives 2% (n = 71,000) | AID 596;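 further: actives lower thioflavin S fluorescence by blocking filaments or displacing dye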
#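 His-tagged recombinant human tau (exons 2, 3 and 10 included), 1 uM, was induced to fibrillize by 30 uM sodium octadecylsulfate with compound present. After 15 h at 37 C, thioflavine S fluorescence (ex 450, em 510 nm) was read.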
# Luciferase inh: inhibitors of firefly luciferase; P08659; purified firefly luciferase, luminescence, 8 min; Potency, µM (highest dose often 57.1 µM), for the others: top-dose activity change, negative = inhibition, hits mostly inhibitors; actives 2.2% (n = 72,000); AID 411; further: nearly all actives have a fitted effect of over 40% in size
#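 Inhibition of light generation by firefly luciferase from ATP and luciferin was profiled with concentration-response curves per sample, ATP held at 10 uM within the enzyme's linear range. Plates were read by luminescence after an 8-minute ambient incubation.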
# 15-hLO inh: 15-hLO (ALOX15) enzyme inhibition. purified 15hLO-1, xylenol orange hydroperoxide absorbance. Potency, µM (highest dose often 57.1 µM), without a hit: top-dose activity change, negative = inhibition, most hits filed as inhibitors. actives 1.4% (n = 74,000). AID 887; further: nearly all actives have a fitted effect of over 55% in size
# Target sequence (P16050 whole entry, looked up): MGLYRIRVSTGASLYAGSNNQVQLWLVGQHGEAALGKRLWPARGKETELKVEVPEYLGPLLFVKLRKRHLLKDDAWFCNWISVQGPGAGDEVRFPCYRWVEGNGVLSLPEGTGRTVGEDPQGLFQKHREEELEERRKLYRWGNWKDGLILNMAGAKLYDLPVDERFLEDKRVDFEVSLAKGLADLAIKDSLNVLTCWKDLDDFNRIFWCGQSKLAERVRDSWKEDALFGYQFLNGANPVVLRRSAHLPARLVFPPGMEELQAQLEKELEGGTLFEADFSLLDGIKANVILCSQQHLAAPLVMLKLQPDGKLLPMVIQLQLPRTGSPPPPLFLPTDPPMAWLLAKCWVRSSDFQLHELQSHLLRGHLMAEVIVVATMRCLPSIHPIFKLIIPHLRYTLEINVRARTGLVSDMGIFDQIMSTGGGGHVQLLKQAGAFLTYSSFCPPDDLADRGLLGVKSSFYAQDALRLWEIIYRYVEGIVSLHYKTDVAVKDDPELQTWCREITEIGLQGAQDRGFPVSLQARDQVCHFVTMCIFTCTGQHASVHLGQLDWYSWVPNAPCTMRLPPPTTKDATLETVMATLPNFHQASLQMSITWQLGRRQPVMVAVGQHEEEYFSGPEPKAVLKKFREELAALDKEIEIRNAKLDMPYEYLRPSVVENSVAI
#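 Quantitative HTS in 25 mM Hepes pH 7.5 containing 0.01% Triton X-100: human 15hLO-1 at 40 nM, arachidonic acid at 50 uM, 6 min turnover. Product quantified via ferrous oxidation/xylenol orange, 573:405 nm absorbance ratio.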
# The depositor's hits bear a star; i = inactive; ? = inconclusive; . = not tested or not shown; [ ] = dose if it differs, or a comment. Unless noted, the call rests on the fitted dose curve; in most records, active means well fitted curve in the direction sought with a large enough effect; inconclusive means small, poorly fitted or top-dose-only effect, or another doubt; inactive means no such curve, though single readings can be large; an effect the other way counts as inactive or inconclusive. Unless noted, on the % scale 0 is the no-effect control and ±100 the full control effect; potency means the concentration at half of the fitted maximal effect.
SMILES,Hsp90 Hop PPI,Bst PK mod,ERK AVP block,Tau filament bind,Luciferase inh,15-hLO inh
COc1ccc(-n2c(=O)c(CCc3ccccc3)nc3cnc(N(C)C)nc32)cc1,-4%,.,-14%,-2%,2%[11.4 µM],-7%
COCCN1CCn2c(nc3cc(NC(=O)c4ccc(OC)cc4)ccc32)C1,-14%,.,?,25µM*,-27%,?
O=c1cc(-c2ccccc2)[nH]c2nc3ccccc3n12,-2%,1*,2%,110%,2.5µM*,-4%
Cc1ccc(C(=O)Nc2nc3c(s2)CCCC3)o1,7%,>57,0%,8%,0%,-17%
COc1ccc2nc3cc(Cl)ccc3c(Nc3ccc(O)c(CN4CCN(C)CC4)c3)c2c1,-1%[11 µM],.,-11%[11.5 µM],0.25µM*,-3%[11.4 µM],9%[11.4 µM]
CC1CCC2C(=O)OC(COc3ccc(C(C)(C)C)cc3)CN2C1c1ccc(Br)cc1 (stereo not given),.,.,9%[11.5 µM],.,.,4%[11.4 µM]
C=C1CC[C@@H]2O[C@]2(C)CC[C@@H]2[C@H]1CC2(C)C,-5%,.,.,-19%,1%[11.4 µM],.
O=c1c(-c2ccccc2)nc2cnc(N3CCOCC3)nc2n1CCc1ccccc1,5µM*,.,15%,2%,0%[11.4 µM],-8%
CCNc1ncc2nc(CCc3ccccc3)c(=O)n(CCC#N)c2n1,-1%,.,?,112%,0%[11.4 µM],-8%
O=C(Nc1cccc(Cl)c1)N1CCN(Cc2ccccc2)CC1,-1%,.,-2%,4%,16µM*,-1%
COC(=O)C/C=C\[C@@H](C)[C@@H](/C=N\O[C@@H]1O[C@H](COC(C)=O)[C@@H](OC(C)=O)[C@H](OC(C)=O)[C@H]1OC(C)=O)NS(=O)(=O)c1ccc(C)cc1,.,.,-9%[11.5 µM],.,0%[11.4 µM],6%[11.4 µM]
Nc1ccc(N2C(=O)c3ccccc3C2=O)c(Cl)c1,-10%,.,0%,6%,-2%,-2%
Cc1cc(NC(c2cccnc2)c2ccc3cccnc3c2O)no1 (stereo not given),4µM*,>57,?,-1%,2%,112%
COc1ccc2[nH]cc(CCNc3ccnc(-c4cccc(C#N)c4)n3)c2c1,-17%,.,?,-22%,0%[2.29 µM],8%
COc1cccc2c1CCC1CC(=O)CC[C@@]21C (stereo not given in full),.,.,-3%,.,.,8%
CCN1CCN(c2nc3ccccc3nc2C(C#N)C(=O)OCc2ccccc2)CC1 (stereo not given),-21%,>57,-21%,1.3µM*,0%,-10%
O=C1CC(O)(C(F)(F)F)Oc2c1ccc1ccccc21 (stereo not given),4%,.,16µM*,-30%,-4%,-8%
O=C(O)CC[P+](c1ccccc1)(c1ccccc1)c1ccccc1,2%[11 µM],.,1%[11.5 µM],0%[11.4 µM],0%[11.4 µM],4%[11.4 µM]
CC1(C)[C@@H](O)CC[C@@]2(C)[C@H]1CC[C@]1(C)[C@H]2C(=O)C=C2[C@@H]3C[C@@](C)(C(=O)O)CC[C@]3(C)CC[C@@]21C,-5%,.,.,?,1%[11.4 µM],.
c1csc(CNc2ncncc2-c2ccc3c(c2)OCO3)c1,-6%,.,6.3µM*,-8%,0%[2.29 µM],?
COc1ccc2c(=O)c3c(=O)n(Cc4ccco4)c(-c4cc(OC)c(OC)c(OC)c4)nc3oc2c1,-4%,>57,-9%,-12%,1%,-4%
COc1cccc(OCc2nc3ccccc3[nH]2)c1,-2%[2.3 µM],.,2%,-12%,13µM*,1%
COc1ccc2oc(C(=O)C3CC3)c(N)c2c1,1%,.,-6%,-11%,25µM*,-5%
O=C(Oc1ccccc1)N1CCC2(CCCN(c3ncccn3)C2)CC1,3%,.,21%,-10%,-4%[11.4 µM],-15%
COc1ccc(C(=O)c2ccc(OC)cc2O)c(O)c1,-3%,>57,-2%,-17%,-4%,-6%
SMILES,Hsp90 Hop PPI,Bst PK mod,ERK AVP block,Tau filament bind,Luciferase inh,15-hLO inh
COc1ccccc1-c1nc(NCc2ccccc2)c2ccccc2n1,-5%,.,?,4µM*,0%[2.29 µM],-2%
COC(=O)[C@@]1(C)CCC[C@@]2(C)c3ccc(O)c(C(C)C)c3CCC21 (stereo not given in full),.,.,-27%,.,.,-13%
O=C1OC(c2ccc(O)c(-c3ccccc3)c2)(c2ccc(O)c(-c3ccccc3)c2)c2c(Cl)c(Cl)c(Cl)c(Cl)c21,-2%[11 µM],.,-3%[11.5 µM],2%[11.4 µM],3%[11.4 µM],10%[11.4 µM]
COc1ccccc1-c1nc(NCc2cnc(C)cn2)c2ccccc2n1,?,.,-10%,?,0%[2.29 µM],16µM*
Clc1ccc2[nH]c3c(c2c1)CCc1cn[nH]c1-3,-4%,.,?,16µM*,-10%,?
N=c1n(CCN2CCOCC2)c2ccccc2n1CC(=O)c1ccc(Cl)c(Cl)c1,-4%,3.1*,?,151%,2%,-12%
CN(C)c1ncc2nc(-c3cc(F)cc(F)c3)c(=O)n(Cc3ccc(F)cc3)c2n1,-4%,.,10%,212%,0%[11.4 µM],20%
COC(=O)c1ccc(NC(=O)C2CCCN2S(=O)(=O)c2ccc(OC)cc2)cc1 (stereo not given),0%,>57,-28%,12%,-1%,1%
O=C(Nc1ccc2c(c1)ncn2-c1ccccc1)c1ccco1,2%,10*,-15%,-5%,13µM*,-17%
O=C(Nc1ccccc1NC(=O)c1ccco1)c1ccco1,2%,.,-14%,2%,-1%,-4%
Cc1ccnc(Nc2nc3ccccc3o2)n1,-10%,.,14%,-8%,6.3µM*,56%
Cc1cc(NC(=O)c2ccccc2F)n(-c2nc3ccccc3[nH]2)n1,-6%,>57,-26%,-2%,-1%,1%
Nc1nc(-c2ccc(Br)cc2)cs1,-7%,i,-5%,12%,13µM*,-16%
O=C(Nc1cccnc1)c1ccc(Cl)c(S(=O)(=O)N2CCCCCC2)c1,-3%,>57,20µM*,-3%,-6%,-8%
COc1ccc(S(=O)(=O)c2ccc(OC)c(OC)c2)cc1OC,-4%,>57,16µM*,-7%,2%,-9%
O=C1c2ccccc2C(=O)C1c1ccncc1,-8%,.,-20%,-27%,7.9µM*,-6%
COc1ccc(C(=O)Nc2c(F)c(F)c(F)c(F)c2F)c(OC)c1,-1%,.,-12%,28%,1%,-3%
Cc1ccc2c(CC(=O)Nc3sccc3C(N)=O)coc2c1,-5%,.,-22%,-6%,-18%,-10%
Cc1cccc2sc(NC(=O)Cn3cccc3)nc12,-13%,.,25µM*,5%,-1%,?
CC(=O)OC[C@@H]1O[C@@H](O/N=C2/C[C@@H](O)[C@@H](O)[C@@H]3[C@@H]4C(=O)N(C(C)(C)C)C(=O)[C@H]4CC[C@@H]23)[C@H](OC(C)=O)[C@H](OC(C)=O)[C@@H]1OC(C)=O,.,.,28%[11.5 µM],.,0%[11.4 µM],7%[11.4 µM]
CC1(C)CC(NC(=O)c2coc(=O)c(Br)c2)CC(C)(C)N1,0%,>57,20µM*,-1%,1%,-2%
COC(=O)c1cc(=O)[nH]c(=O)[nH]1,-5%[11 µM],.,-11%[11.5 µM],-9%[11.4 µM],2%[11.4 µM],6%[11.4 µM]
COc1ccc(Cn2c(C)nc3c(c2=O)c2nc4ccccc4nc2n3Cc2ccco2)cc1,-7%,>57,-12%,2.5µM*,-1%,-23%
